Assay results taken from the supplement of paper PMC7366291.
Where a name gives a salt, the structure may show the parent alone. ± gives the standard deviation or the standard deviation of the averaged measurements.

What was measured:
Settings in all cases: 25 µM; exposure: 24-48 hpf
[1] = test system: Danio rerio Tg(wt1b:EGFP) embryo, pronephros; test: glomerular separation, fold change vs DMSO control; higher = glomeruli further apart (abnormal)
Outline: (§1)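 From 24 to 48 hpf, at 28.5°C, dechorionated Tg(wt1b:EGFP) zebrafish embryos sat in HEPES-buffered E3 with 0.003% PTU carrying 25 μM compound and 0.5% DMSO. Their pronephroi were imaged dorsally in 96-well plates filled with agarose, using 470 nm light and 10 z-slices. A Fiji macro measured distances and angles between 16 reference points that were set manually on maximum projections, and any value more than 2 SD from its feature mean was excluded. Features are expressed as fold change relative to the mean of DMSO-treated embryos imaged on the same day.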

[2] = test system: Danio rerio Tg(wt1b:EGFP) embryo, pronephros; test: glomerular width (mean of left and right), fold change vs DMSO control; higher = wider glomerulus
Outline: as §1

[3] = test system: Danio rerio Tg(wt1b:EGFP) embryo, pronephros; test: fraction of imaged embryos annotated as normal kidney; higher = less nephrotoxic; extreme values may be limits of the assay
Outline: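 Zebrafish embryos carrying Tg(wt1b:EGFP) were dechorionated and exposed to 25 μM compound (0.5% DMSO) between 24 and 48 hpf at 28.5°C. Their pronephroi were imaged by widefield fluorescence, and each embryo was classed by hand from maximum projections. The measure is the fraction of embryos per treatment falling in the normal-kidney category.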

[4] = test system: Danio rerio Tg(wt1b:EGFP) embryo, pronephros; test: pronephric angle neck segment to proximal convoluted tubule (mean of left and right), fold change vs DMSO control; higher = larger pronephric angle
Outline: as §1

| Compound | glomerular separation [1] | glomerular width [2] | fraction of imaged embryos annotated as normal kidney [3] | pronephric angle neck segment [4] |
| --- | --- | --- | --- | --- |
| Nc1nnc(-c2cccc(Cl)c2Cl)c(N)n1 [Lamotrigine] | 0.99 ± 0.4 | 0.999 ± 0.016 | 0.9 | 0.998 ± 0.039 |
| OCCN(CCO)c1nc(N2CCCCC2)c2nc(N(CCO)CCO)nc(N3CCCCC3)c2n1 [Dipyridamole] | 0.687 ± 0.13 | 0.982 ± 0.046 | 0.8 | 1.017 ± 0.0071 |
| Cc1ncc([N+](=O)[O-])n1CCO [Metronidazole] | 1.1 ± 0.31 | 0.928 ± 0.084 | 0.917 | 0.884 ± 0.061 |
| CC(C)NCC(O)c1cc(O)cc(O)c1 (configuration not stated) [Metaproterenol sulfate, orciprenaline sulfate] | 1.08 ± 0.74 | 1.02 ± 0.014 | 0.909 | 1.08 ± 0.07 |
| CCn1nc(C(=O)O)c(=O)c2cc3c(cc21)OCO3 [Cinoxacin] | 1.07 ± 0.43 | 0.979 ± 0.031 | 0.8 | 1.05 ± 0.1 |
| CC(COc1ccccc1)NC(C)C(O)c1ccc(O)cc1 (configuration not stated) [Isoxsuprine hydrochloride] | 1.07 ± 0.26 | 1.08 ± 0.024 | 1 | 0.928 ± 0.029 |
| CCN(CC)C(C)CN1c2ccccc2Sc2ccccc21 (configuration not stated) [Ethopropazine hydrochloride] | 0.571 ± 0.084 | 1.03 ± 0.035 | 0.917 | 1 ± 0.029 |
| CN[C@@H]1[C@H](O)[C@H](NC)[C@H]2O[C@@]3(O)C(=O)C[C@@H](C)O[C@H]3O[C@@H]2[C@H]1O [Spectinomycin dihydrochloride] | 0.786 ± 0.48 | 1.07 ± 0.021 | 0.909 | 0.9719 ± 0.0052 |
| Cc1nc(=O)c2cc(CN(C)c3ccc(C(=O)N[C@@H](CCC(=O)O)C(=O)O)s3)ccc2[nH]1 [Raltitrexed] | 0.711 ± 0.3 | 1.08 ± 0.017 | 0.917 | 0.9802 ± 0.0082 |
| CC[C@H]1OC(=O)[C@H](C)[C@@H](O[C@H]2C[C@@](C)(OC)[C@@H](O)[C@H](C)O2)[C@H](C)[C@@H](O[C@@H]2O[C@H](C)C[C@H](N(C)C)[C@H]2O)[C@](C)(O)C[C@@H](C)CN(C)[C@H](C)[C@@H](O)[C@]1(C)O [Azithromycin] | 0.933 ± 0.41 | 0.945 ± 0.022 | 1 | 1.012 ± 0.0055 |
| CS(=O)(=O)c1ccc(C2=C(c3ccccc3)C(=O)OC2)cc1 [Rofecoxib] | 0.981 ± 0.22 | 0.974 ± 0.11 | 1 | 0.969 ± 0.024 |
| CC12CC3CC(C)(C1)CC(N)(C3)C2 [Memantine Hydrochloride] | 1 ± 0.34 | 1.05 ± 0.079 | 0.917 | 0.9526 ± 0.0081 |
| Cc1ccc(O)c([C@H](CCN(C(C)C)C(C)C)c2ccccc2)c1 [Tolterodine tartrate] | 1.13 ± 0.42 | 1.06 ± 0.022 | 0.818 | 0.986 ± 0.044 |
| CC(=O)OCC(=O)[C@@]12OC3(CCCC3)O[C@@H]1C[C@H]1[C@@H]3CCC4=CC(=O)C=C[C@]4(C)[C@@]3(F)[C@@H](O)C[C@@]12C [Amcinonide] | 1.06 ± 0.48 | 1.22 ± 0.14 | 0.417 | 1.01 ± 0.019 |
| CCN1CCCC(OC(=O)C(c2ccccc2)c2ccccc2)C1 (configuration not stated) [Piperidolate hydrochloride] | 0.836 ± 0.28 | 0.997 ± 0.01 | 0.75 | 0.98 ± 0.016 |
| CCOc1ccc2ccccc2c1C(=O)N[C@@H]1C(=O)N2[C@@H]1SC(C)(C)[C@@H]2C(=O)O [Nafcillin sodium salt monohydrate] | 0.868 ± 0.32 | 0.941 ± 0.019 | 0.833 | 1.041 ± 0.0022 |
| CC(C)(C)NC[C@H](O)COc1ccccc1C1CCCC1 [Penbutolol sulfate] | 0.661 ± 0.15 | 0.988 ± 0.02 | 0.917 | 1.02 ± 0.02 |
| CC=CC1=C(C(=O)O)N2C(=O)[C@@H](NC(=O)[C@H](N)c3ccc(O)cc3)[C@H]2SC1 [Cefprozil] | 0.967 ± 0.4 | 1.086 ± 0.0056 | 0.917 | 0.965 ± 0.061 |
| CC(C(=O)O)c1ccc(-c2ccccc2)c(F)c1 (configuration not stated) [Flurbiprofen] | 5.61 ± 1.3 | 0.48 ± 0.02 | 0 | 1.96 ± 0.059 |
| Nc1ccn([C@H]2CC[C@@H](CO)O2)c(=O)n1 [Zalcitabine] | 1.08 ± 0.56 | 0.966 ± 0.061 | 0.917 | 0.996 ± 0.015 |
| COc1ccc(C(=O)c2ccccc2)c(O)c1 [Oxybenzone] | 0.878 ± 0.34 | 1.09 ± 0.026 | 0.833 | 1.03 ± 0.02 |
| CC(=O)CC(c1ccc([N+](=O)[O-])cc1)c1c(O)c2ccccc2oc1=O (configuration not stated) [Acenocoumarol] | 0.834 ± 0.45 | 0.94618 ± 0.00069 | 0.8 | 1.07 ± 0.076 |
| CC(=O)N1CCN(c2ccc(OCC3COC(Cn4ccnc4)(c4ccc(Cl)cc4Cl)O3)cc2)CC1 (configuration not stated) [Ketoconazole] | 0.931 ± 0.28 | 1.01 ± 0.082 | 0.75 | 0.994 ± 0.04 |
| COc1ccc(-c2ccc(=N)n(CCCC(=O)O)n2)cc1 [Gabazine bromide] | 0.985 ± 0.27 | 0.983 ± 0.024 | 0.667 | 1.02 ± 0.026 |
| CN(C)c1ccc(O)c2c1C[C@H]1C[C@H]3[C@H](N(C)C)C(O)=C(C(N)=O)C(=O)[C@@]3(O)C(O)=C1C2=O [Minocycline hydrochloride] | 1.02 ± 0.2 | 1.02 ± 0.024 | 0.8 | 0.92712 ± 6.2e-05 |
| O=C(Oc1cccc2cccnc12)c1ccccc1 [Benzoxiquine] | 3.04 ± 1.1 | 0.56 ± 0.11 | 0.0833 | 1.1 ± 0.022 |
| C[C@]12CCC(=O)C=C1CC[C@@H]1[C@@H]2[C@@H](O)C[C@@]2(C)[C@H]1CC[C@]2(O)C(=O)CO [Hydrocortisone base] | 1.25 ± 0.65 | 1.16 ± 0.081 | 0.5 | 0.95 ± 0.064 |

| Compound | glomerular separation [1] | glomerular width [2] | fraction of imaged embryos annotated as normal kidney [3] | pronephric angle neck segment [4] |
| --- | --- | --- | --- | --- |
| CCN(CC)Cc1cc(Nc2ccnc3cc(Cl)ccc23)ccc1O [Amodiaquin dihydrochloride dihydrate] | 0.602 ± 0.18 | 0.999 ± 0.012 | 0.917 | 0.957 ± 0.016 |
| CC(=O)O[C@]1(C(C)=O)CC[C@H]2[C@@H]3C=C(Cl)C4=CC(=O)CC[C@]4(C)[C@H]3CC[C@@]21C [Chlormadinone acetate] | 1.26 ± 0.62 | 0.909 ± 0.053 | 0.636 | 1.17 ± 0.093 |
| N[C@H]1CONC1=O [(S)-(-)-Cycloserine] | 0.898 ± 0.5 | 0.892 ± 0.011 | 0.5 | 1.025 ± 0.0084 |
| COc1c2occc2c(OC)c2c(=O)cc(C)oc12 [Khellin] | 0.835 ± 0.39 | 1 ± 0.033 | 1 | 1.03 ± 0.0013 |
| Nc1nc(/C(=C/CC(=O)O)C(=O)N[C@@H]2C(=O)N3C(C(=O)O)=CCS[C@H]23)cs1 [Ceftibuten] | 0.515 ± 0.17 | 1.016 ± 0.0039 | 1 | 0.963 ± 0.019 |
| CC(C)NCC(O)c1ccc(NS(C)(=O)=O)cc1 (configuration not stated) [Sotalol hydrochloride] | 0.82 ± 0.23 | 1.03 ± 0.062 | 0.8 | 1.01 ± 0.043 |
| CCC(=O)O[C@]1(C(=O)SCF)[C@H](C)C[C@H]2[C@@H]3C[C@H](F)C4=CC(=O)C=C[C@]4(C)[C@@]3(F)[C@@H](O)C[C@@]21C [Fluticasone propionate] | 1.84 ± 0.75 | 1.27 ± 0.021 | 0.0833 | 1.04 ± 0.079 |
| CCn1cc(C(=O)O)c(=O)c2cc(F)c(N3CCNCC3)nc21 [Enoxacin] | 0.719 ± 0.29 | 0.9596 ± 0.0034 | 0.727 | 1.06 ± 0.017 |
| C[C@H](CCC(=O)O)[C@H]1CC[C@H]2[C@@H]3CC[C@@H]4C[C@H](O)CC[C@]4(C)[C@H]3CC[C@]12C [Lithocholic acid] | 1.26 ± 0.64 | 0.839 ± 0.085 | 0.364 | 0.929 ± 0.046 |
| CC(C)[C@H](N)C(=O)OCCOCn1cnc2c(=O)nc(N)[nH]c21 [Valacyclovir hydrochloride] | 0.851 ± 0.28 | 1 ± 0.066 | 0.917 | 0.955 ± 0.044 |
| CO[C@@]1(NC(=O)C2SC(=C(C(N)=O)C(=O)O)S2)C(=O)N2C(C(=O)O)=C(CSc3nnnn3C)CS[C@@H]21 (some centres not stated) [Cefotetan] | 1.24 ± 0.33 | 0.972 ± 0.012 | 0.909 | 0.985 ± 0.06 |
| O=C1Cc2cc(CCN3CCN(c4nsc5ccccc45)CC3)c(Cl)cc2N1 [Ziprasidone  Hydrochloride] | 1.5 ± 0.53 | 1.03 ± 0.025 | 0.833 | 1.05 ± 0.04 |
| CC(=O)N(CC(O)CN(C(C)=O)c1c(I)c(C(=O)NCC(O)CO)c(I)c(C(=O)NCC(O)CO)c1I)c1c(I)c(C(=O)NCC(O)CO)c(I)c(C(=O)NCC(O)CO)c1I (configuration not stated) [Iodixanol] | 0.874 ± 0.28 | 1.043 ± 0.0099 | 0.917 | 1 ± 0.048 |
| N=C(N)NCC1COC2(CCCCC2)O1 (configuration not stated) [Guanadrel sulfate] | 0.935 ± 0.45 | 1.02 ± 0.071 | 0.75 | 0.992 ± 0.012 |
| O=C(O)c1cc(-c2ccc(F)cc2F)ccc1O [Diflunisal] | 4.51 ± 2.5 | 0.881 ± 0.022 | 0.0833 | 1.69 ± 0.17 |
| O=C(O)Cc1ccccc1Nc1c(Cl)cccc1Cl [Diclofenac sodium] | 3.78 ± 1.9 | 0.492 ± 0.031 | 0 | 1.63 ± 0.018 |
| CCCCC1(COC(=O)CCC(=O)O)C(=O)N(c2ccccc2)N(c2ccccc2)C1=O [Suxibuzone] | 1.48 ± 0.71 | 0.92 ± 0.016 | 0.75 | 0.992 ± 0.016 |
| CC(=O)O[C@H]1C[C@@]2(C)[C@@H](C[C@@H](O)[C@H]3[C@@]4(C)CC[C@@H](O)[C@@H](C)[C@@H]4CC[C@@]32C)/C1=C(\CCC=C(C)C)C(=O)O [Fusidic acid sodium salt] | 0.853 ± 0.16 | 1.06 ± 0.025 | 1 | 1.02 ± 0.014 |
| CO[C@H]1/C=C/O[C@@]2(C)Oc3c(C)c(O)c4c(O)c(c5c(nc6cc(C)ccn65)c4c3C2=O)NC(=O)/C(C)=C\C=C\[C@H](C)[C@H](O)[C@@H](C)[C@@H](O)[C@@H](C)[C@H](OC(C)=O)[C@@H]1C [Rifaximin] | 0.666 ± 0.16 | 1.06 ± 0.019 | 0.833 | 0.984 ± 0.022 |
| Cc1ccc(N(CC2=NCCN2)c2cccc(O)c2)cc1 [Phentolamine hydrochloride] | 1.13 ± 0.33 | 1.08 ± 0.02 | 0.667 | 0.994 ± 0.018 |
| CN(C)CCCN1c2ccccc2Sc2ccccc21 [Promazine hydrochloride] | 1.25 ± 0.35 | 1.044 ± 0.0041 | 0.75 | 0.962 ± 0.047 |
| CNCCC(Oc1ccc(C(F)(F)F)cc1)c1ccccc1 (configuration not stated) [Fluoxetine hydrochloride] | 1.23 ± 0.69 | 0.903 ± 0.041 | 0.583 | 1.04 ± 0.054 |
| CCN(CC)CCOC(=O)c1ccc(N)cc1 [Procaine hydrochloride] | 0.828 ± 0.2 | 1.057 ± 0.0024 | 0.667 | 1.081 ± 0.0098 |
| Cc1c(Cl)cccc1Nc1ncccc1C(=O)O [Clonixin Lysinate] | 4.04 ± 1.5 | 0.545 ± 0.048 | 0 | 1.81 ± 0.068 |
| CCCCc1nc(Cl)c(CO)n1Cc1ccc(-c2ccccc2-c2nnn[nH]2)cc1 [Losartan] | 0.969 ± 0.39 | 0.9444 ± 0.0062 | 0.75 | 1.04 ± 0.044 |
| Clc1ccc(C(c2ccccc2Cl)C(Cl)Cl)cc1 (configuration not stated) [Mitotane] | 0.566 ± 0.18 | 0.969 ± 0.038 | 0.909 | 1.05 ± 0.049 |
